Compound activity (PubChem)
Hits are enriched below; roughly 3.8% of the tested compounds scored in any of these assays.
HSF1 activator: HSF-1 activators, primary screen, NIH3T3-HGL cells, MG132 stress, luminescence, single point; NIH3T3-HGL HSF-1 luciferase reporter, 8 h; 100% = twice DMSO control signal; activation, % at 9 µM; actives 1.7% (n = 300,000); AID 504408, 2011;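 active = mean replicate activation of at least 50% with a set share of replicates each reaching 50%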;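 note: 0% = median of the neutral control wells and 100% = twice that signal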
NALP1 inh: NALP1 inflammasome inhibitors in reconstituted yeast, colorimetric, S. cerevisiae, triplicate retest; inhibition, % at 10 µM; actives 0.61% (n = 280,000); S. cerevisiae NALP1/ASC/caspase-1 growth, X-gal OD620, 72 h; AID 2071, 2009; in the data active = inhibition mostly above about 24%, no sharp cut-off; inactive = mostly below about 32%
pCIP destab: p/CIP-EGFP fusion destabilizers, primary screen, fluorescence, F442A cells | decrease of EGFP signal, % at 10 µM | 16 h | AID 1984, 2009 | actives 0.01% (n = 290,000);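 active = EGFP signal decrease of at least 30% at 10 µM or well 3 SD below plate mean, unless failing retest; inactive = the rest, including hits failing retest or dose response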
Hsp70 act: Hsp70 transcriptional activators, primary screen, cell-based, HeLa, Hsp70 promoter luciferase, luminescence, 10 µM; HeLa Hsp70 promoter luciferase reporter; scaled: vehicle 0, proteasome-inhibitor control 100%; activation, % at 10 µM; actives 0.04% (n = 200,000); AID 1203, 2008;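 active = activation above the mean across all tested compounds plus 3 SD, cutoff set per campaign, cut at about 5.5% in these data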;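 note: 100% = MG132 at 30 µM as the positive control and 0% = DMSO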
HSP90 refold inh: HSP90 inhibitors, primary screen, cell lysate, luminescence; actives 0.91% (n = 290,000); AID 1789, 2009; Heat shock protein HSP 90 (rabbit reticulocyte lysate; luciferase refolding); Rabbit reticulocyte lysate, luciferase refolding luminescence, 3 h; inhibition, % at 5.6 µM;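 active = inhibition above the screen-wide mean plus 3 SD, computed separately per campaign, cut at about 16% in these data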;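 note: 0% = DMSO wells and 100% = 60 µM geldanamycin wells; inhibitors lower the luminescence because luciferase stays unfolded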
HSF1 inhib: HSF1 inhibitors in luciferase reporter cells, primary screen, cell-based, NIH3T3, luminescence; NIH3T3-HGL HSE-luciferase, MG132-induced, luminescence 8 h; stronger effect = lower value; activity change, negative = inhibition, % at 7.5 µM (by protocol); actives 0.77% (n = 300,000); AID 2098, 2009;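 active = more than half of replicate wells show activity change below -50%, luminescence cut by over half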;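 note: luciferase reports HSF-1 transcriptional activity via heat shock element; 0% = median of DMSO wells and -100% = zero luminescence signal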
The depositor's hits bear a star; ? = inconclusive; . = no result shown.

SMILES | HSF1 activator | NALP1 inh | pCIP destab | Hsp70 act | HSP90 refold inh | HSF1 inhib
Cc1cccc(NC(=O)CNC(=O)CN2C(=O)NC3(CCCCC3C)C2=O)c1C (configuration not stated) | 4 | . | . | . | . | -4
COc1ccc(C2CC3(CC(C)(C)NC(SC)=N3)Oc3cc(O)cc(C)c32)cc1 (configuration not stated) | 11 | 12 | 8 | 0 | -1 | -6
COc1ccc(-c2csc(Nc3cccc(C)n3)n2)cc1C | 98* | 18 | 7 | . | -1 | 42
Cc1cc(NC(=O)CN2C(=O)c3ccccc3C2=O)no1 | 13 | 9 | 8 | . | -7 | 5
C(=C\c1ccccc1)/C=N/Nc1nncc(-c2ccccc2)n1 | 6 | 32 | -1 | 0 | -3 | 7
CCCn1c2ccccc2c2cnn(CC(=O)NC3CCCCC3C)c(=O)c21 (configuration not stated) | 11 | -7 | -7 | . | 4 | -1
COC(=O)CC1C(=O)NCCN1C(=O)CSc1nnnn1-c1ccc(Cl)cc1 (configuration not stated) | 13 | 9 | 10 | 0 | -2 | 1
COc1ccc2c(CC(=O)N3CCc4ccccc43)coc2c1 | 104* | 14 | -11 | 0 | 1 | 76
COc1n[nH]c(C(=O)Nc2nc3ccccc3s2)c1[N+](=O)[O-] | -69 | -2 | 10 | 0 | -4 | -65*
Cc1ccc(SCC2(O)CCN(S(=O)(=O)c3ccc(Cl)cc3)CC2)cc1 | 9 | 12 | -8 | 0 | 6 | -11
CCC(CC(C)(C)O)C(=O)NNC(=S)Nc1ccccc1 (configuration not stated) | 5 | 33* | -24 | 0 | -3 | -6
O=C(O)CCCn1cc(NC(=O)c2cc(F)c(F)cc2Cl)cn1 | -1 | 18 | 2 | 0 | 1 | -3
O=C(NC(=S)Nc1ncccn1)c1ccc(Cl)cc1Cl | 64* | 41 | -10 | 1 | -1 | 22
CC(=O)c1ccc(NC(=O)C(C)n2nc(-c3ccccc3)c3cc(Cl)ccc32)cc1 (configuration not stated) | -73 | 22 | -5 | 0 | 2 | -67*
O=C1c2cccc3c(N4CCCCC4)ccc(c23)C(=O)N1CCO | 109* | 5 | -314 | 0 | -3 | 83
CCCOC1CCCN(C(=O)CCc2nnc(CCCCc3ccccc3)o2)C1 (configuration not stated) | 56* | 6 | 11 | 0 | -3 | 27
O=C(/C=C/c1ccc2c(c1)OCCCO2)c1ccccc1O | 12 | 61 | 1 | 0 | 0 | 16
Cn1c(=O)c2c(ncn2CC(=O)N/N=C/c2ccc(Br)s2)n(C)c1=O | -4 | 36 | -7 | 0 | 0 | 2
O=[N+]([O-])c1ccc(O)c(C=Nc2ccc3oc(Cc4ccc(Cl)cc4)nc3c2)c1 | -78 | 17 | 16 | 0 | 1 | -74*
CCn1c(SCC(=O)c2ccc(Cl)cc2)nnc1-c1ccoc1C | 75* | -10 | 2 | 0 | 1 | 40
Cc1ccc(O)c(NC(=O)CSc2ccc(Cl)cc2)c1 | 162* | 13 | 1 | 0 | 0 | 112
CC(NS(=O)(=O)c1ccccc1Cl)C1CC2CCC1C2 (configuration not stated) | -7 | -8 | -14 | . | 7 | 0
Brc1cccc(-c2nnc(-c3ccccc3)o2)c1 | . | 1 | 10 | 0 | 5 | .
Cc1ccccc1N1CCN(S(=O)(=O)Cc2ccccc2)CC1 | 52* | 14 | -9 | . | 2 | 19
Cc1nn(Cc2ccccc2)c(C)c1NC(=O)c1noc2c1CCc1ccccc1-2 | -72 | 26 | -6 | 0 | -2 | -67*
SMILES | HSF1 activator | NALP1 inh | pCIP destab | Hsp70 act | HSP90 refold inh | HSF1 inhib
O=C(/C=C/c1cccc([N+](=O)[O-])c1)Nc1cc(C(=O)O)cc(C(=O)O)c1 | -6 | 14 | -14 | 0 | 1 | -7
O=C(NC(Nc1nc2ccc([N+](=O)[O-])cc2s1)(C(F)(F)F)C(F)(F)F)c1cccnc1 | 13 | 23 | 2 | 0 | 5 | 3
CCOc1cc(/C=C2/SC(=S)N(C)C2=O)ccc1Oc1ccc([N+](=O)[O-])cc1[N+](=O)[O-] | 20 | 18 | -5 | 0 | -1 | 1
CCOc1cc(C2NN=C(c3ccccc3)S2)ccc1OCc1ccccc1Cl (configuration not stated) | 53* | 7 | -1 | 0 | -5 | 38
O=C(NC(=S)Nc1cc(C(F)(F)F)ccc1Cl)c1ccccc1 | 20 | 14 | -4 | 0 | -4 | 3
Cc1ccc(C)c(Cn2nnc3c(=O)[nH]c(C4CCN(C(=O)c5ccco5)CC4)nc32)c1 | 8 | 13 | -11 | . | 3 | 9
OCC[C@@H]1C[C@@H](O)[C@H](O)[C@@]2(Cc3ccccc3CO2)O1 | -74 | 24 | -9 | . | -1 | -66*
Cc1c2c(nc3ccccc13)CCC(C(C)(C)C)C2 (configuration not stated) | 57* | 9 | 20 | 0 | -1 | 33
COC(=O)c1scc2c(Oc3ccccc3)cc(C(F)(F)F)nc12 | -6 | 1 | 4 | . | 1 | 2
COc1ccc(-c2ncc3ccccn23)cc1OC | 26 | 21 | 4 | 0 | -5 | 8
O=C(c1ccc(Cl)cc1)N1CCCC(C(=O)N2CCN(c3ccccc3)CC2)C1 (configuration not stated) | 6 | 44* | -3 | . | -3 | 1
O=C(COC(=O)c1ccccc1Nc1ccc(SC(F)F)cc1)NC1CC1 | 79* | 26 | -2 | 0 | -6 | 53
CC1=C(C(=O)OCc2ccc3c(c2)OCO3)C(c2ccc(Cl)cc2)NC(=O)N1 (configuration not stated) | -52 | -3 | -10 | 0 | 1 | -47
COc1ccc(CCNC(=O)c2nnn(-c3ccccc3OC)c2N)cc1OC | -7 | 19 | -1 | 0 | 6 | 2
CC(C)Cc1nnc(NC(=O)c2ccc3c(=O)n4c(nc3c2)CCC4)s1 | -5 | -1 | 1 | . | 0 | -3
O=C(O)c1ccc(NC2=C(Cl)C(=O)c3ccccc3C2=O)cc1 | -39 | 20 | -5 | . | 6 | ?
Cc1cccc(NC(=O)/C(C#N)=C/c2ccccc2O)n1 | 77* | 5 | 5 | . | 2 | 28
Cc1ccc(S(=O)(=O)CC(=O)Nc2ccc(S(=O)(=O)Nc3onc(C)c3C)cc2)cc1 | -88 | 11 | -2 | 0 | 0 | -84*
COC(=O)Nc1sccc1C(=O)Nc1sccc1C(=O)OC | -66 | 27 | -10 | 0 | 3 | -65*
O=C(NCCO)c1ccc(Oc2ccc(C(F)(F)F)cc2[N+](=O)[O-])cc1 | -10 | -10 | -7 | 0 | 2 | 0
CCCc1nc2ccccc2c(C(=O)OCC(=O)Nc2c(C)n(C)n(-c3ccccc3)c2=O)c1CC | -33 | 35 | -13 | -1 | 3 | -9
Cc1ccc(Cn2ccc(NC(=O)c3nn(C)cc3[N+](=O)[O-])n2)cc1 | 76* | 30 | 6 | 0 | 4 | 56
CC1CCC2C(=O)N(c3ccc(C(=O)Oc4cccc5cccnc45)cc3)C(=O)C2C1 (configuration not stated) | 11 | 71* | 3 | 0 | 0 | 23
CCOc1ccc(/C=N/N2C(=O)C(CC(=O)Nc3ccc(F)cc3F)SC2=NC)cc1OC (configuration not stated) | 60* | 19 | -6 | 0 | 1 | 22
COc1ccc(/C=C2\CCc3ccccc3C2=O)cc1OC | 68* | -3 | -2 | 0 | -22 | 30
